Sampled rows, rich in hits. Any-hit rate of the full collection: about 6%.
D1 PAM: Potentiators of Human D1 Dopamine Receptor: qHTS; HEK293 TREx D1 cells, calcium flux, dopamine EC20 potentiation; 360,000 tested, 0.036% active; potentiation, % at 10 µM; in the data active = potentiation above about 30%
D3 antag: qHTS of D3 Dopamine Receptor Antagonist: qHTS | D3R cells, DiscoveRx beta-arrestin luminescence, antagonist mode; hits give low values | max response, negative = inhibition, % | 360,000 tested, 2.5% active | AID 652054, 2013; in the data active = max response below about -50%
Target sequence (P35462 whole entry, looked up): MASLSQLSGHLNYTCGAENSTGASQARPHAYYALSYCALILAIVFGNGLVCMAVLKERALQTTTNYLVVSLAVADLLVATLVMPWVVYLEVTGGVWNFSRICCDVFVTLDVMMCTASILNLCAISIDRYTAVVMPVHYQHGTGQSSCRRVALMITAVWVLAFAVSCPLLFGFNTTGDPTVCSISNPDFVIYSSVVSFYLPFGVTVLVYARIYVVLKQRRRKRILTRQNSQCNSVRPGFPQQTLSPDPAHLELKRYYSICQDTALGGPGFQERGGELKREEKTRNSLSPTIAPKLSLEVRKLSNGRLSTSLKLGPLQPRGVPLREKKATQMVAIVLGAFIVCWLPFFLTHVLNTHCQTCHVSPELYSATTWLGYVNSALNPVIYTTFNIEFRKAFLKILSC
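Cells expressing the human receptor were seeded at 1500 cells/well, incubated overnight at 37 degrees C in 5% CO2, then exposed to library compounds with dopamine controls for 90 minutes at 37 degrees C before luminescent detection.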
D1 agonist: Allosteric Agonists of the Human D1 Dopamine Receptor: qHTS; 360,000 tested, 1% active; HEK293 T-REx D1 cells, calcium flux, agonist mode; activation, % at 2 µM; D(1A) dopamine receptor (Homo sapiens), P21728; in the data active = activation above about 30%
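Tetracycline-induced HEK293 TREx D1 cells, force-coupled to calcium signalling, were dye-loaded with a no-wash calcium kit. Compound was pin-added after a 10 s baseline. Fluorescence was read kinetically at 1 cycle/s for 180 s, with calcium rises flagged as agonism.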
D3 ag: qHTS of D3 Dopamine Receptor Agonist: qHTS. D(3) dopamine receptor (Homo sapiens), P35462. D3R DiscoveRx beta-arrestin cells, luminescence, 90 min. max activation, %. 410,000 tested, 0.58% active. AID 652048, 2013; in the data active = max activation above about 30%
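Agonist-mode cell screen: cells plated at 1500/well and incubated overnight at 37 °C, then exposed to library compounds for 90 min at 37 °C. Detection reagent was added for 30–60 min at room temperature, and luminescence was read.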
D1 antag: Antagonist of Human D 1 Dopamine Receptor: qHTS | D(1A) dopamine receptor (Homo sapiens), P21728 | HEK293 TREx D1 cells, calcium flux, dopamine EC80; hits give low values | activity change, negative = inhibition, % at 10 µM | 360,000 tested, 3.2% active | AID 504652, 2011; in the data active = activity change below about -30%
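Tetracycline-induced HEK293 T-REx cells with force-coupled D1 receptor were loaded with a no-wash calcium dye. Compound was added after a 10 s baseline and read kinetically for 180 s; EC80 dopamine was then added and calcium flux followed another 180 s.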
Each line names hits and unclear results; the compound was inactive in the other large screens.

CCCN1Cc2cccc(C(=O)N3CCN(c4cc(Cl)ccc4C)CC3)c2C1=O	D3 antag -51 (no result: D1 PAM)
OCC1(Cc2cccc(C(F)(F)F)c2)CCN(Cc2cc(F)cc(F)c2)CC1	none
CN1CCCN(CC(O)COCc2cccs2)CC1 (configuration not stated)	none
O=C(CSc1nnc(-c2ccccn2)n1Cc1ccco1)c1ccc(-c2ccccc2)cc1	D1 antag -90
Cc1cccc(C)c1OCc1cc(=O)n2c3c(sc2n1)CCCC3	none (no result: D3 antag)
COc1ccccc1C(=O)NC(=S)NNC(=O)c1sc2ccccc2c1Cl	D1 agonist 199
O=C(NCc1ccc(Cl)cc1)NC1COc2ccccc2C1 (configuration not stated)	none (no result: D3 antag)
COc1ccc(-c2noc(CCC(=O)Nc3cccc(C)c3)n2)cc1	D1 antag -44.6
CCOC(=O)c1c(CSc2ccccc2)n(C)c2cc(Br)c(OCC(O)CNC(CO)(CO)CO)cc12 (configuration not stated)	D1 antag -46.5
Cn1c(CNS(=O)(=O)c2ccc(Cl)cc2)n[nH]c1=S	D3 antag -60
COc1cc(C2C3=C(CC(c4ccco4)CC3=O)Nc3ccccc3N2C(C)=O)cc(OC)c1OC (configuration not stated)	none
CCN(C(=O)COc1ccc(C(C)=O)cc1)c1cccc2ccccc12	D3 antag -72.1 (no result: D1 PAM, D1 agonist, D1 antag)
Cn1cc(CN2CCCCC2CO)c(-c2ccc(Oc3ccccc3)cc2)n1 (configuration not stated)	none
O=C(CCN1CCc2ccccc2C1)Nc1ccccc1F	D3 antag -78
Cc1ccc(NC2=C(C(=O)c3ccccc3)N(C)S(=O)(=O)c3ccccc32)cc1	D3 antag -60
COc1ccc(/C=C(/C#N)C(=O)Nc2ccc(C)cc2C)cc1C(=O)O	D1 antag -34.9
Cc1cn2c(=O)cc(COC(=O)c3cccc(NC(=O)c4ccccc4C)c3)nc2s1	D1 antag -59 (no result: D3 antag)
Cc1ccc(C)c(S(=O)(=O)Nc2ccc(C(=O)NCC(c3ccco3)N3CCCCC3)cc2)c1 (configuration not stated)	none
N=c1c2c(-c3ccccc3)c(-c3ccccc3)n(Cc3ccccc3)c2ncn1CCCn1ccnc1	D1 agonist 118
FC(F)(F)c1cccc(NC(=S)Nc2ccc(Cl)c(Cl)c2)c1	none
CCOc1ccc(Nc2nc(-c3cccc(Cl)c3)c3c(n2)-c2ccccc2OC3)cc1	none (no result: D3 antag)
Cc1cccc2cc3c(N)c(C#N)sc3nc12	none
Oc1cccc(/C=N/N2CCN(c3ccccn3)CC2)c1	none
CC(=O)Nc1cccc2c1C(=O)N(c1ccccc1C)C2=O	none
COc1ccccc1CNS(=O)(=O)CCNCCc1ccccc1	D3 antag -74 (no result: D1 PAM, D1 agonist, D1 antag)
COc1ccc(-c2ccc(C(C)=O)cc2)cc1[C@H]1[C@@H]2C=CCC[C@@]2(C)C(=O)N1Cc1ccccc1	D3 antag inconclusive
CC1=NN(c2ccc([N+](=O)[O-])cc2)C(=O)/C1=C\N(C)C	D3 antag -57
CCNC(=S)N/N=C(\C)c1ccc2ccccc2c1OC(F)F	D3 ag 30
Cc1ccc(C)c(NC(=S)NCCSc2ccc(Cl)cc2)c1	none
COc1ccc(C(=O)NCCn2cc(SCC(=O)NCc3ccco3)c3ccccc32)cc1	D3 antag -69
O=C1CS/C(=N/N=C2CCCC2)N1	D1 antag -48
Cc1ccc(NC(=S)NCCSc2ccc(Cl)cc2)c(C)c1	D1 antag -33
N#CC(=C1C=C(Br)C(=NO)C=C1Cl)c1ccc(Cl)cc1	none (no result: D1 PAM, D1 agonist, D1 antag)
C/C(=N\NC(=O)c1c[nH]c2ccccc12)c1ccccn1	D3 antag inconclusive
O=C(Cc1ccccc1)Nc1cccc(-c2nc3cccnc3s2)c1	D3 ag 78 (no result: D3 antag)
CCOC(=O)c1cccc(Nc2cc(C)nc(C)n2)c1	none (no result: D3 antag)

Screens (PubChem BioAssay)
